From PubChem BioAssay (EPA / NIEHS) come the findings set out here.

Records with an inconclusive call do not appear. Activity calls are given as the source filed them. The calls were made as follows: active = hit-call score of the fitted dose curve at least 0.9, where 1 is the maximum; inconclusive = response in the unintended direction; inactive = score below 0.9.

Sequence of human Serotonin, 5-Hydroxytryptamine Receptor 6 (5HT6), HTR6 (gene 3362) (P50406 whole entry, looked up): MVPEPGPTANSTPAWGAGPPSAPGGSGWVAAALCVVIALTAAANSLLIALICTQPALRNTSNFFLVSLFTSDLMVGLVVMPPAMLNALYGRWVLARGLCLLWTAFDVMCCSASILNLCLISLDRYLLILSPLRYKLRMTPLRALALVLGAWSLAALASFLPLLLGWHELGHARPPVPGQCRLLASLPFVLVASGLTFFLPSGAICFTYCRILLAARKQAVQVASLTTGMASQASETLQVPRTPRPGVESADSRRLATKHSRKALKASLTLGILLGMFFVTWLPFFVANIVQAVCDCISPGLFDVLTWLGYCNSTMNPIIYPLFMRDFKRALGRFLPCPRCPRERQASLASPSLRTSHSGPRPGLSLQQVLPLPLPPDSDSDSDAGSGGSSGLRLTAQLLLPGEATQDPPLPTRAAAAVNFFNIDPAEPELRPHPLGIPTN
Sequence of human Adrenergic, Beta 1 Receptor (Adrb1), ADRB1 (gene 153) (P08588 whole entry, looked up): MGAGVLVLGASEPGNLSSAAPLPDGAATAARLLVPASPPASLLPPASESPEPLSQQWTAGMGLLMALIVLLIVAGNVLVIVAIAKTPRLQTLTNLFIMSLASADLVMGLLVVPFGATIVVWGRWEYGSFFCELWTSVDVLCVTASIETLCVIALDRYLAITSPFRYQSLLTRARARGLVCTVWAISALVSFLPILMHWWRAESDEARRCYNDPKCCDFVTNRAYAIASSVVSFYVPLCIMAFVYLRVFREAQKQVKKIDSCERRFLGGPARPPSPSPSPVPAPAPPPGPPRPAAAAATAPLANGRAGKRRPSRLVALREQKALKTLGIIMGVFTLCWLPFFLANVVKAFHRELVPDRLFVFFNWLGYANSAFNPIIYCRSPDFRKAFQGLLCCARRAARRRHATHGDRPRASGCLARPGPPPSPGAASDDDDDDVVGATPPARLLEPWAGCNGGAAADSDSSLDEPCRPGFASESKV
Sequence of human Serotonin, 5-Hydroxytryptamine Receptor 7 (5HT7), HTR7 (gene 3363) (P34969 whole entry, looked up): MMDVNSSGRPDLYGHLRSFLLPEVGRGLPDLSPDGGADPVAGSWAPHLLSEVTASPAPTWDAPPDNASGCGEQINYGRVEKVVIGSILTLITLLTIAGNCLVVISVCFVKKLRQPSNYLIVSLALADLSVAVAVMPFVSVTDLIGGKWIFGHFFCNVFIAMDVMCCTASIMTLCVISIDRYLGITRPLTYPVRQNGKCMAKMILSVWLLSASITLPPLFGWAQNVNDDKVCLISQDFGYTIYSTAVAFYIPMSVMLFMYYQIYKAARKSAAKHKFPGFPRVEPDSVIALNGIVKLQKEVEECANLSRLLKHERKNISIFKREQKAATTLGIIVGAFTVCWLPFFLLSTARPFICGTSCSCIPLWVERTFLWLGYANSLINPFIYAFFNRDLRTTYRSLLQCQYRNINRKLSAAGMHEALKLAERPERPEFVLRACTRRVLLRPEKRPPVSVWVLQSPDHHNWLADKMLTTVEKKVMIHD

The first test deals with human Serotonin, 5-Hydroxytryptamine Receptor 6 (5HT6), HTR6 (gene 3362) (UniProt P50406). The experiment in a line: NVS_GPCR_h5HT6: NovaScreen (NVS) G Protein-Coupled Receptor Assay for human Serotonin, 5-Hydroxytryptamine Receptor 6 (5HT6) (AID 2283253). In a few lines:
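Radioligand binding to 5HT6 in HEK293-derived membranes, cell-free, 1 h after dosing; bound ligand measured by filter-based scintillation counting. Primary screen in duplicate at 25 uM; actives retested in concentration series.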
For `NS(=O)(=O)c1cc2c(cc1Cl)NCNS2(=O)=O`, the result was inactive.

`Nc1ccc(S(=O)(=O)c2ccc(N)cc2)cc1`: the AC50 (in general, the midpoint of the concentration-response curve, whichever way the signal moves) was 1.2 µM (active).

For `CCCCC(CC)COC(=O)CC(C(=O)OCC(CC)CCCC)S(=O)(=O)O` (centres undefined), the AC50 was 36.6 µM (active).

On to `Oc1ccc2c(c1)OC[C@@H](N1CCC(O)(c3ccc(F)cc3)CC1)[C@H]2O`, for which the outcome was inactive.

Regarding `NCCO`, the call was inactive.

Take `CN1CCN(Cc2cc(-c3ccc4[nH]c(=O)oc4c3)co2)[C@@H](c2ccc(F)cc2)C1`: the AC50 was 2.5 µM (active).

Turning to `NC(=O)Cn1c(=O)cc(CCN2CCN(c3nccc4sccc34)CC2)c2ccc(F)cc21`, the AC50 is 0.214 µM (active).

The target in a further test is human Adenosine A1 Receptor (AdoRA1), ADORA1 (gene 134) (UniProt P30542). Put plainly: NVS_GPCR_hAdoRA1: NovaScreen (NVS) G Protein-Coupled Receptor Assay for human Adenosine A1 Receptor (AdoRA1) (AID 2283254). In short, it runs like this: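 Radioligand binding was run on human cortical membranes, cell-free, with filter-based scintillation counting 1 h after dosing. The primary screen was duplicate at 25 uM, followed by concentration series. Signal loss versus DMSO was fitted positive-direction.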
Sequence of human Adenosine A1 Receptor (AdoRA1), ADORA1 (gene 134) (P30542 whole entry, looked up): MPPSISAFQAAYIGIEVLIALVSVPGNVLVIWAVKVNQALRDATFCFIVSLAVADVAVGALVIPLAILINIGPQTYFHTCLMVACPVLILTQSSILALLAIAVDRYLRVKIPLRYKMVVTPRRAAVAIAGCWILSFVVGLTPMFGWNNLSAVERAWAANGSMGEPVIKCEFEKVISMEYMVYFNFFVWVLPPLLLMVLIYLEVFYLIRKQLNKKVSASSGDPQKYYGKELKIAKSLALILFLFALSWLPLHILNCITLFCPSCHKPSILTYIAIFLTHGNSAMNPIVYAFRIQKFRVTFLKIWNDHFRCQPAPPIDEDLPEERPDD
With `O=C(N[C@@H](Cc1ccccc1)[C@@H](O)C(=O)N1C[C@@H](O)[C@@H](O)C1)c1cc2cc(Cl)ccc2[nH]1`, the AC50 is 16 µM (active).

As to `C=CCOC(=O)c1ccccc1C(=O)OCC=C`, the call was inactive.

With `CCCCC(CC)COC(=O)CC(C(=O)OCC(CC)CCCC)S(=O)(=O)O` (centres undefined), the AC50 is 20.7 µM (active).

As to `Nc1ccc2c(c1)C(=O)c1ccccc1C2=O`, the AC50 is 6.52 µM (active).

Turning to `Oc1ccc2c(c1)OC[C@@H](N1CCC(O)(c3ccc(F)cc3)CC1)[C@H]2O`, the compound was classed as inactive.

`O=c1c(O)c(-c2ccc(O)c(O)c2)oc2cc(O)cc(O)c12`: the result was inactive.

Take `CCOC(=O)CCC(=O)OCC`: the call was inactive.

In the next test the target is human Serotonin, 5-Hydroxytryptamine Receptor 7 (5HT7), HTR7 (gene 3363) (UniProt P34969). Put plainly: NVS_GPCR_h5HT7: NovaScreen (NVS) G Protein-Coupled Receptor Assay for human Serotonin, 5-Hydroxytryptamine Receptor 7 (5HT7) (AID 2283255).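 Also: hits reduce specific radioligand binding relative to DMSO.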 Here is the method:
NVS_GPCR_h5HT7 is a biochemical, single-readout assay that uses extracted gene-proteins from CHO in a cell-free assay. Measurements were taken 1 hour after chemical dosing in a 96-well plate.NVS_GPCR_h5HT7 is one of one assay component(s) measured or calculated from the NVS_GPCR_h5HT7 assay. It is designed to make measurements of radioligand binding, a form of binding reporter, as detected with scintillation counting signals by Filter-based radiodetection technology.Data from the assay component NVS_GPCR_h5HT7 was analyzed into 1 assay endpoint. This assay endpoint, NVS_GPCR_h5HT7, was analyzed in the positive analysis fitting direction relative to DMSO as the negative control and baseline of activity. Using a type of binding reporter, loss-of-signal activity can be used to understand changes in the binding as they relate to the gene HTR7. Furthermore, this assay endpoint can be referred to as a primary readout, because the performed assay has only produced 1 assay endpoint. To generalize the intended target to other relatable targets, this assay endpoint is annotated to the gpcr intended target family, where the subfamily is rhodopsin-like receptor.
Binding assays used specific radioligands (tritiated, iodinated) with non-radioactive competitive displacement ligands in agonist or antagonist protocols (as indicated) and various reference compounds and inhibitors to titrate specific binding to receptors and transporters. Most enzyme assays (CYPs, kinases, phosphatases, proteases, HDACs) used recombinant protein and specific substrates (fluorescence mostly, some colorimetric and radioactive) and inhibitors, followed by a biochemical separation of substrate and product. All assays for the biochemical HTS were initially run in duplicate at a single concentration (10 uM for CYP450 assays and 25 uM for all others). […] Each assay was run with positive and negative controls, and concurrent controls on every plate. The follow-up (secondary) screen tested active chemical-pairs in concentration series, as well as a few additional assays not tested in the primary screen, some selected negative inactives, and several cases re-run in the concentration series for confirmatory purposes.
Take `CCCCC(CC)COC(=O)CC(C(=O)OCC(CC)CCCC)S(=O)(=O)O` (centres undefined): the AC50 is 6.08 µM (active).

Consider `COc1cc(S(=O)(=O)O)c(C)cc1N=Nc1c(O)ccc2cc(S(=O)(=O)O)ccc12`, for which the AC50 is 14.8 µM (active).

Consider `CN1CCN(Cc2cc(-c3ccc4[nH]c(=O)oc4c3)co2)[C@@H](c2ccc(F)cc2)C1`, for which the AC50 is 15.6 µM (active).

As to `CC(C)c1ccc(C(=O)N=C(N)N)cc1S(C)(=O)=O`, the AC50 was 8.17 µM (active).

In the case of `NC(=O)Cn1c(=O)cc(CCN2CCN(c3nccc4sccc34)CC2)c2ccc(F)cc21`, the AC50 was 0.0155 µM (active).

On to `CCOC(=O)CCC(=O)OCC`, for which the call was inactive.

In a further test the target is human Adenosine A2a Receptor (AdoRA2a), ADORA2A (gene 135) (UniProt P29274). The experiment in a line: NVS_GPCR_hAdoRA2a: NovaScreen (NVS) G Protein-Coupled Receptor Assay for human Adenosine A2a Receptor (AdoRA2a) (AID 2283256). In a few lines: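 Cell-free radioligand binding on membranes from HEK293 expressing the receptor; competitive displacement read 1.5 h after dosing by filter-based scintillation counting. Primary screen in duplicate at 25 uM; actives followed in concentration series, with DMSO as baseline.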
Sequence of human Adenosine A2a Receptor (AdoRA2a), ADORA2A (gene 135) (P29274 whole entry, looked up): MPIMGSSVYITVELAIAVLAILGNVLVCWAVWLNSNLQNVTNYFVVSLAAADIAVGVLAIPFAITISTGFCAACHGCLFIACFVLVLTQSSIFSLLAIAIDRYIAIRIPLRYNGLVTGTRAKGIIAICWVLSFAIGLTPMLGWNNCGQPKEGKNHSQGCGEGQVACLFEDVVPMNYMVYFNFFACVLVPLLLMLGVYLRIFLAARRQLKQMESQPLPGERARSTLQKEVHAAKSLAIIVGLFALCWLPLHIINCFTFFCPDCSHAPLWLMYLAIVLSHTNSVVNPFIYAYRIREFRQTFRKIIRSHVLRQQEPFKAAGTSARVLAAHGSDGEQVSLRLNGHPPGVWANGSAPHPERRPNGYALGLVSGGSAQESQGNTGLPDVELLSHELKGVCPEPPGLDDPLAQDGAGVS
Take `CCOc1ccc2c(c1)C(C)=CC(C)(C)N2`: the compound was called inactive.

As to `CCCCC(CC)COC(=O)CC(C(=O)OCC(CC)CCCC)S(=O)(=O)O` (centres undefined), the AC50 was 25 µM (active).

Turning to `O=c1c(O)c(-c2ccc(O)c(O)c2)oc2cc(O)cc(O)c12`, the AC50 is 11.8 µM (active).

With `Nc1ccccc1N`, the AC50 is 0.975 µM (active).

As to `CCOC(=O)CCC(=O)OCC`, the compound was called inactive.

The target in a further test is human Adrenergic, Alpha 2A Receptor (Adra2A), ADRA2A (gene 150) (UniProt P08913). Put plainly: NVS_GPCR_hAdra2A: NovaScreen (NVS) G Protein-Coupled Receptor Assay for human Adrenergic, Alpha 2A Receptor (Adra2A) (AID 2283257). In a few lines: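 Radioligand filter-binding was run on HT29-derived membranes, cell-free, read by scintillation counting 1 h after dosing. Primary screening was in duplicate at 25 uM, with concentration series in follow-up. Loss of signal versus DMSO indicates displacement.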
Sequence of human Adrenergic, Alpha 2A Receptor (Adra2A), ADRA2A (gene 150) (P08913 whole entry, looked up): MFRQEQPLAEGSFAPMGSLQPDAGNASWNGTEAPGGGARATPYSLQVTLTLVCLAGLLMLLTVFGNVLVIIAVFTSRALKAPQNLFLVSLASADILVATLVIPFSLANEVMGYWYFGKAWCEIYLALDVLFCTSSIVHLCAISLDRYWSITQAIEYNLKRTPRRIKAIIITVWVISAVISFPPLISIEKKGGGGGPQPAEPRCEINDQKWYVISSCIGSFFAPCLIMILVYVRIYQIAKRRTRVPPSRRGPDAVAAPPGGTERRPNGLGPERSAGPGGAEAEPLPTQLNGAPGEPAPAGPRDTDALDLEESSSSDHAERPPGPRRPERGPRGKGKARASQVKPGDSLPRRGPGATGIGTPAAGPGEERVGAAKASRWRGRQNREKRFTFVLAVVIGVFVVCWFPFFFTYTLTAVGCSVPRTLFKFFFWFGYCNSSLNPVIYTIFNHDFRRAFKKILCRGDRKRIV
In the case of `CCCCC(CC)COC(=O)CC(C(=O)OCC(CC)CCCC)S(=O)(=O)O` (centres undefined), the outcome was inactive.

For the compound `Oc1ccc2c(c1)OC[C@@H](N1CCC(O)(c3ccc(F)cc3)CC1)[C@H]2O`, the result was inactive.

Turning to `NC(=O)Cn1c(=O)cc(CCN2CCN(c3nccc4sccc34)CC2)c2ccc(F)cc21`, the AC50 was 2.03 µM (active).

Another test addresses human Adrenergic, Beta 1 Receptor (Adrb1), ADRB1 (gene 153) (UniProt P08588). Put plainly: NVS_GPCR_hAdrb1: NovaScreen (NVS) G Protein-Coupled Receptor Assay for human Adrenergic, Beta 1 Receptor (Adrb1) (AID 2283258). In a few lines:
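Cell-free radioligand displacement on receptor from human neuroepithelioma cells; 2 h after dosing, filter-based scintillation counting. Primary screen in duplicate at 25 uM, actives retested in concentration series; loss of signal vs DMSO baseline.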
Consider `Cc1ccc2ncccc2c1`, for which the compound was classed as inactive.

Take `O=C(O)Cc1ccccc1Nc1c(Cl)cccc1Cl`: the compound was called inactive.

As for `Nc1ccc(S(=O)(=O)c2ccc(N)cc2)cc1`, the compound was classed as inactive.

`CCCCC(CC)COC(=O)CC(C(=O)OCC(CC)CCCC)S(=O)(=O)O` (centres undefined): the AC50 is 6.35 µM (active).

On to `CN1CCN(Cc2cc(-c3ccc4[nH]c(=O)oc4c3)co2)[C@@H](c2ccc(F)cc2)C1`, for which the AC50 is 22 µM (active).

Take `NC(=O)Cn1c(=O)cc(CCN2CCN(c3nccc4sccc34)CC2)c2ccc(F)cc21`: the AC50 was 1.38 µM (active).
